NPR1 activator = GC-A (human) enzyme activation; P16066; activation, % at 10 µM; HEK293 GC-A cells, cGMP TR-FRET, EC30 ANP; 0% at EC30 ANP, 100% saturating ANP; 370,000 compounds, 0.14% hits; in the data active = activation above about 40%
NPR2 activator = GC-B (human) receptor activation; P20594; HEK293-GC-B cells, CNP EC30, cGMP TR-FRET; 0% at EC30 CNP, 100% saturating CNP; activation, % at 10 µM; 370,000 compounds, 0.11% hits; AID 1920062;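 active = activation at 10 µM reaching about 35% in either raw or pattern-adjusted values, limit read from the data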
ADAM17 inh = inhibits human ADAM17; recombinant ADAM17, EDANS/DABCYL FRET peptide cleavage; inhibition, % at 6.95 µM; 370,000 compounds, 0.83% hits;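 active = inhibition above the mean of compounds lying between control limits plus 3 SD, set per campaign, cut at about 8.5% in these data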;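 note: 0% = DMSO-only wells as the low control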
ADAM10 inh = ADAM10 inhibition, QFRET primary screen | O14672 | recombinant ADAM10, EDANS/DABCYL FRET peptide cleavage, 3 h | inhibition, % at 7 µM | 370,000 compounds, 0.62% hits | AID 720582;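 active = inhibition above a per-campaign cutoff equal to the mean of compounds falling between control-based bounds plus 3 SD, cut at about 20% in these data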;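 note: 0% = DMSO wells while the 100% control is not disclosed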
FAS-TE inh = FAS thioesterase (human) inhibition; recombinant FAS-TE, OMFH fluorogenic substrate, fluorescence endpoint; 360,000 compounds, 0.67% hits; AID 602261; P49327; inhibition, % at 15 µM;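 active = compounds whose normalised, plate-corrected inhibition of enzyme fluorescence in the single-dose primary screen is 50% or more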;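 note: 0% = DMSO with enzyme and 100% = substrate without enzyme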
FAS-TE inh conf = confirmation of human fatty acid synthase thioesterase inhibitors. shares compounds with FAS-TE inh. recombinant FAS-TE, OMFH fluorogenic substrate, fluorescence. inhibition, % at 15 µM. 2,300 compounds, 45% hits. AID 624325;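 active = compounds inhibiting the enzyme by at least 50% at 15 µM in any one of the replicates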;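 note: 0% = enzyme with DMSO only and 100% = wells lacking enzyme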
The depositor's hits bear a star; nt = no result given. This is a sample that favours compounds with a hit; in the whole collection about 2% have one here.

SMILES | NPR1 activator | NPR2 activator | ADAM17 inh | ADAM10 inh | FAS-TE inh | FAS-TE inh conf
Cc1ccc(S(=O)(=O)N2CCC(=O)N(CCOCc3ccccc3)CC2)cc1 | 1 | -1 | -2 | 3 | 3 | nt
CCC[C@H]1[C@@H](NC(=O)c2ccc(OC)cc2)CC[C@@]23CCCN2C(=O)CCC[C@@H]13 | -4 | -3 | -2 | 2 | nt | nt
CC(C)(C)OC(=O)NCc1ccc(CNC(=O)c2[nH]cnc2C(=O)NC2CCN(C(=O)OC(C)(C)C)CC2)cc1 | nt | nt | nt | nt | 54* | 40
CC(C)C[C@H](NC(=O)c1[nH]cnc1C(=O)N[C@@H](Cc1ccccc1)C(=O)OC(C)(C)C)C(=O)OCc1ccccc1 | 1 | 11 | 7 | 13 | 10 | nt
O=C(CSc1nnc(-c2cccs2)o1)Nc1cc(Cl)cc(Cl)c1 | -1 | -4 | 1 | 4 | nt | nt
CC(C)N1CCc2c(-c3nc4ccccc4s3)csc2C1 | 5 | -3 | -3 | -10 | nt | nt
CCN1CCN(S(=O)(=O)c2ccc(Cl)c(C(=O)N(C)Cc3ccc(C(C)(C)C)cc3)c2)CC1 | 0 | -2 | -3 | -13 | 59* | 45*
COC(=O)[C@@]1(Cc2ccc(F)cc2)[C@H]2c3cc(C(=O)N(C)C)n(CCc4ccc(OC)c(Br)c4)c3C[C@H]2CN1C(=O)c1ccccc1 | -10 | -9 | 5 | -13 | 81* | 1
COC(=O)C1=C(C)N(C)C(=NCc2ccccc2C(F)(F)F)NC1c1cccc(F)c1 (centres undefined) | -10 | -10 | 0 | 2 | nt | nt
S=C(Nc1ccc(Oc2ccccc2)cc1)NC1CCCCCC1 | 10 | 5 | 9.5* | 0 | 14 | nt
CCc1cccc(CC)c1NC(=O)/C(C#N)=C/c1ccccc1C(F)(F)F | 0 | -1 | 3 | 5 | 54* | 61*
O=C(Nc1cc(Cl)ccc1-n1cncn1)c1ccc(F)c(S(=O)(=O)N2CCOCC2)c1 | -2 | 5 | -5 | -2 | 2 | nt
NC(=NCCc1c[nH]c2ccccc12)NC(=O)OCc1ccccc1 | -8 | -6 | -3 | -5 | nt | nt
C=CCn1c(COc2ccc(Cl)cc2)nnc1SCC(=O)Nc1ccc(S(N)(=O)=O)cc1 | -9 | -4 | 6 | 6 | 0 | nt
COc1cc(/C=N/N(C)c2ccccc2)cc(Cl)c1O | -2 | -5 | 6 | 18 | 73* | 57*
CCOC(=O)CC[C@@H]1CC[C@]2(CCCN(Cc3cccs3)C2)O1 | 3 | 7 | 2 | 3 | nt | nt
CCOc1ccc(N(CC(=O)N/N=C/c2ccccn2)S(=O)(=O)c2ccc(Cl)cc2)cc1 | -6 | 4 | 1 | 3 | 61* | 66*
Cc1c(C2(O)CCCCC2)[nH]c2ccccc12 | -1 | 1 | -5 | -9 | nt | nt
C[C@H](CO)N1C[C@H](C)[C@@H](CN(C)C(=O)Nc2ccccc2)Oc2ccc(NC(=O)Nc3ccc4c(c3)OCO4)cc2C1=O | -2 | -2 | 1 | -3 | -5 | nt
Cn1c(=O)c2c(ncn2Cc2ccc(O)c([N+](=O)[O-])c2)n(C)c1=O | -2 | -4 | 1 | 3 | nt | nt
CC(C)COc1ccc(-c2nn(-c3ccccc3)cc2/C=C2/SC(=S)N(CC(=O)O)C2=O)cc1 | -13 | 1 | -3 | 1 | 78* | 10
CCOc1ccccc1C(=O)N1CCC(Oc2cccnc2)CC1 | 2 | -7 | -3 | -2 | nt | nt
Cc1cccc2cc(CN(Cc3cccs3)S(=O)(=O)c3ccc4c(c3)OCCO4)c(=O)[nH]c12 | -1 | 2 | -1 | -3 | 73* | 26
CN(Cc1ccccc1)C(=O)c1ccc(NC(=O)Cc2ccc(NC(=O)C3CCCN(S(=O)(=O)c4cccc([N+](=O)[O-])c4)C3)cc2)cc1 (centres undefined) | -2 | 0 | -3 | -5 | 59* | 5
COc1ccc([N+](=O)[O-])cc1/C=N/NC(=O)CNC(=O)c1cccc(F)c1 | 5 | -3 | 1 | -7 | 70* | 75*
SMILES | NPR1 activator | NPR2 activator | ADAM17 inh | ADAM10 inh | FAS-TE inh | FAS-TE inh conf
O=C(Cn1cnc2cc([N+](=O)[O-])ccc2c1=O)Nc1ccc2c(c1)OCO2 | -2 | -1 | 4 | 13 | 75* | 53*
COc1cccc(C(=O)n2ccc3ccc(-c4ccc5ccn(Cc6ccc(C#N)cc6)c5c4)cc32)c1 | -1 | 4 | -7 | -20 | nt | nt
C[C@H]1CN([C@@H](C)CO)C(=O)c2cc(NC(=O)Nc3cccc4ccccc34)ccc2O[C@@H]1CN(C)Cc1ccc(-c2ccccc2)cc1 | 3 | -6 | -12 | -44 | 60* | 16
C[C@H](CO)N1C[C@H](C)[C@@H](CN(C)C(=O)NC2CCCCC2)Oc2c(NC(=O)Nc3ccccc3)cccc2C1=O | -1 | 1 | 3 | 7 | 66* | 77*
CC(CCN1CCC(C(O)(c2ccccc2)c2ccccc2)CC1)Oc1cccc(F)c1 (centres undefined) | -16 | -7 | 4 | 3 | nt | nt
Cc1cc(C(=O)NC(C)CCc2ccccc2)ccc1[N+](=O)[O-] (centres undefined) | -6 | 1 | -2 | -10 | 52* | 23
COc1cc2nc3n(c(=O)c2cc1OC)-c1cc2ccccc2cc1C(=O)NC3Cc1ccccc1 (centres undefined) | -6 | 2 | 2 | 10 | 53* | 20
Cc1cccc(C2Nc3ccccc3C(=O)N2NC(=O)c2ccc([N+](=O)[O-])cc2)n1 (centres undefined) | -3 | 10 | -2 | 4 | 53* | 62*
COc1cccc(OCC(=O)Nc2cc(Cl)ccc2Oc2ccccc2)c1 | 3 | 3 | -1 | 2 | 38 | nt
O=C(CSc1nc2nc3c(cc2c(=O)n1-c1ccccc1)CCCC3)Nc1cccc2ccccc12 | -6 | -7 | 2 | 9 | 63* | 17
CN(C)c1cccc2c(S(=O)(=O)NC(=O)[C@H]3O[C@@H](n4ccc(=O)[nH]c4=O)[C@H](O)[C@@H]3O)cccc12 | 6 | 4 | -18 | -74 | nt | nt
COc1ccccc1N1CCN(c2ccc3c(c2)S(=O)(=O)c2cccc(C(=O)NCc4cccc(F)c4)c2C3=O)CC1 | 1 | 3 | -3 | -6 | 64* | 27
O=C(COc1ccc(C(F)(F)F)cc1[N+](=O)[O-])Nc1cccc(C(F)(F)F)c1 | -4 | 2 | -5 | 4 | -13 | nt
CCOC(=O)c1c(NC(=O)CSc2ncnc3ccccc23)sc(C(C)=O)c1C | 14 | 0 | -6 | -2 | 50* | 17
CC(=O)N(c1ccccc1)c1nc(/C=C/C(=O)Nc2c(C)cc(C)cc2C)cs1 | 40* | 43* | 3 | -2 | -6 | nt
Cc1ccc(C(=O)NCCNc2ncc(C(F)(F)F)cc2Cl)cc1[N+](=O)[O-] | -2 | -4 | 3 | 4 | 55* | 60*
O=C(N/N=C\c1ccc(Cl)cc1)C1=NOC2COC3(CCN(c4ccc([N+](=O)[O-])cc4)CC3)OCC12 (centres undefined) | 0 | 3 | 8 | 12 | 69* | 19
Cc1ccc(NC(=O)c2nc[nH]c2C(=O)NCCN(CCNC(=O)c2[nH]cnc2C(=O)Nc2ccc(C)cc2)CCNC(=O)c2[nH]cnc2C(=O)Nc2ccc(C)cc2)cc1 | 0 | -3 | -2 | -1 | 54* | 18
COc1cc([N+](=O)[O-])cc(/C=N/NC(=O)c2cc(C)nc3ccccc23)c1O | -5 | 1 | 3 | 11 | 54* | 67*

Screening results from PubChem.
